# Assay results as given in publication PMC11062922 (Nature Chemical Biology, 2023).
# Where two headings read alike, the source gives them in different places.
# How the values were obtained:
# ABL1 = system: ABL1; parameters: species or system human, MV4-11 + K-562 + COLO205 + SK-N-BE2 + OVCAR-8; conditions: read-out: apparent Kd, n = 1
# ABL2 = system: ABL2; parameters: species or system human, MV4-11 + K-562 + COLO205 + SK-N-BE2 + OVCAR-8; conditions: read-out: apparent Kd, compound concentrations: 100 nM and 1000 nM (sheet 'Samples'), n = 1
# BCR = system: BCR; parameters: species or system human, MV4-11 + K-562 + COLO205 + SK-N-BE2 + OVCAR-8; conditions: read-out: apparent Kd, n = 1
# CLK1 = system: CLK1; parameters: species or system human, MV4-11 + K-562 + COLO205 + SK-N-BE2 + OVCAR-8; conditions: read-out: apparent Kd, n = 1
# FYN = system: FYN; parameters: species or system human, MV4-11 + K-562 + COLO205 + SK-N-BE2 + OVCAR-8; conditions: read-out: apparent Kd, compound concentrations: 100 nM and 1000 nM (sheet 'Samples'), n = 1
# GAK = system: GAK; parameters: species or system human, MV4-11 + K-562 + COLO205 + SK-N-BE2 + OVCAR-8; conditions: read-out: apparent Kd; compound concentrations: 100 nM and 1000 nM (sheet 'Samples'), CATDS: 2.37556853543167E-2; n = 1
# HCK = system: HCK; parameters: species or system human, MV4-11 + K-562 + COLO205 + SK-N-BE2 + OVCAR-8; conditions: read-out: apparent Kd, compound concentrations: 100 nM and 1000 nM (sheet 'Samples'), n = 1
# LCK = system: LCK; parameters: species or system human, MV4-11 + K-562 + COLO205 + SK-N-BE2 + OVCAR-8; conditions: read-out: apparent Kd, compound concentrations: 100 nM and 1000 nM (sheet 'Samples'), n = 1
# PTK6 = system: PTK6; parameters: species or system human, MV4-11 + K-562 + COLO205 + SK-N-BE2 + OVCAR-8; conditions: read-out: apparent Kd, compound concentrations: 100 nM and 1000 nM (sheet 'Samples'), n = 1
# RIPK2 = system: RIPK2; parameters: species or system human, MV4-11 + K-562 + COLO205 + SK-N-BE2 + OVCAR-8; conditions: read-out: apparent Kd, n = 1
# RIPK3 = system: RIPK3; parameters: species or system human, MV4-11 + K-562 + COLO205 + SK-N-BE2 + OVCAR-8; conditions: read-out: apparent Kd, compound concentrations: 100 nM and 1000 nM (sheet 'Samples'), n = 1
# TNK1 = system: TNK1; parameters: species or system human, MV4-11 + K-562 + COLO205 + SK-N-BE2 + OVCAR-8; conditions: read-out: apparent Kd, compound concentrations: 100 nM and 1000 nM (sheet 'Samples'), n = 1
# YES1 = system: YES1; parameters: species or system human, MV4-11 + K-562 + COLO205 + SK-N-BE2 + OVCAR-8; conditions: read-out: apparent Kd, compound concentrations: 100 nM and 1000 nM (sheet 'Samples'), n = 1
# Q6ZSR9 = Q6ZSR9 (human, UniProt Q6ZSR9); parameters: species or system MV4-11 + K-562 + COLO205 + SK-N-BE2 + OVCAR-8; conditions: read-out: apparent Kd, compound concentrations: 100 nM and 1000 nM (sheet 'Samples'), n = 1
# Sequence of Q6ZSR9 (Q6ZSR9 whole entry, looked up): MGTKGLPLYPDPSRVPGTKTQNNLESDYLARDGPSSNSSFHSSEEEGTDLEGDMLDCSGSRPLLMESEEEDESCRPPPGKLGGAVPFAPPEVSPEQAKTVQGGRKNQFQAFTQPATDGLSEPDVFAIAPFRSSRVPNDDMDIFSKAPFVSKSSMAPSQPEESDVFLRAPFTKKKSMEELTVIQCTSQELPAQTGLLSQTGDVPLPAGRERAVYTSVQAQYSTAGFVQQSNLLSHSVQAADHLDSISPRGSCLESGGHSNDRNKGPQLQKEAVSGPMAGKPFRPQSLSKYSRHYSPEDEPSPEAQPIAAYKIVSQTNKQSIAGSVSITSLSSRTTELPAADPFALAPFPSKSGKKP
# RET = system: RET; parameters: species or system human, MV4-11 + K-562 + COLO205 + SK-N-BE2 + OVCAR-8; conditions: read-out: apparent Kd, compound concentrations: 100 nM and 1000 nM (sheet 'Samples'), n = 1
# CSNK2A1;CSNK2A3 = system: CSNK2A1;CSNK2A3; parameters: species or system human, MV4-11 + K-562 + COLO205 + SK-N-BE2 + OVCAR-8; conditions: read-out: apparent Kd, n = 1
# CSNK2A2 = system: CSNK2A2; parameters: species or system human, MV4-11 + K-562 + COLO205 + SK-N-BE2 + OVCAR-8; conditions: read-out: apparent Kd, n = 1
# CLK4 = system: CLK4; parameters: species or system human, MV4-11 + K-562 + COLO205 + SK-N-BE2 + OVCAR-8; conditions: read-out: apparent Kd, n = 1
# [1] = compound concentrations:100 nM and 1000 nM (sheet 'Samples')
smiles,measurement,setting,value
CN(C)Cc1ccc(-c2ccc3c(Nc4ccc(Oc5ccccn5)cc4)ccnc3c2)o1 [GW567148X],potency estimated from few doses,"ABL1; compound concentrations: 100 nM and 1000 nM (sheet 'Samples'), CATDS: 2.6696820742308999E-2",474 nM
same,potency estimated from few doses,ABL2; CATDS: 2.2474655179730001E-2,716 nM
same,potency estimated from few doses,"BCR; compound concentrations: 100 nM and 1000 nM (sheet 'Samples'), CATDS: 2.3050499166144999E-2",671 nM
same,potency estimated from few doses,"CLK1; compound concentrations: 100 nM and 1000 nM (sheet 'Samples'), CATDS: 1.75413407111282E-2",1550 nM
same,potency estimated from few doses,FYN; CATDS: 2.9409133210556101E-2,385 nM
same,potency estimated from few doses,GAK,622 nM
same,potency estimated from few doses,HCK; CATDS: 0.14804740289448201,30.7 nM
same,potency estimated from few doses,LCK; CATDS: 3.1046843535100802E-2,345 nM
same,potency estimated from few doses,PTK6; CATDS: 5.2806540733476098E-2,134 nM
same,potency estimated from few doses,"RIPK2; compound concentrations: 100 nM and 1000 nM (sheet 'Samples'), CATDS: 9.2431358445575804E-2",57.7 nM
same,potency estimated from few doses,RIPK3; CATDS: 2.29584105489756E-2,678 nM
same,potency estimated from few doses,TNK1; CATDS: 3.2421651582332497E-2,316 nM
same,potency estimated from few doses,YES1; CATDS: 6.4400674253028201E-2,97.8 nM
Fc1ccc(-c2c(-c3ccncc3)[nH]c3nccnc23)cc1 [RO1155697-000],potency estimated from few doses,RIPK2; [1],828 nM
CN1CCN(Cc2ccc(NC(=O)Nc3ccc(N(C)c4ccnc(Nc5ccc(CS(C)(=O)=O)cc5)n4)cc3)cc2)CC1.Cl [GW827654A],potency estimated from few doses,"ABL1; compound concentrations: 100 nM and 1000 nM (sheet 'Samples'), CATDS: 3.4576588551286799E-2",1820 nM
same,potency estimated from few doses,ABL2; CATDS: 5.6323659121428699E-2,400 nM
same,potency estimated from few doses,"BCR; compound concentrations: 100 nM and 1000 nM (sheet 'Samples'), CATDS: 3.6645994259317798E-2",1440 nM
same,potency estimated from few doses,Q6ZSR9; CATDS: 3.5510221653806698E-2,1630 nM
same,potency estimated from few doses,RET; CATDS: 0.30394920877794601,22.8 nM
same,potency estimated from few doses,TNK1; CATDS: 0.12102048296208601,87.9 nM
COc1cccc(-c2c[nH]c3c(N/N=C/c4ccncc4)ncnc23)c1 [GW814408X],potency estimated from few doses,ABL1; [1],1980 nM
same,potency estimated from few doses,BCR; [1],1150 nM
same,potency estimated from few doses,CSNK2A1;CSNK2A3; [1],920 nM
same,potency estimated from few doses,CSNK2A2; [1],237 nM
N#Cc1cccc(Nc2nccc(-c3cnn4ncccc34)n2)c1 [GW778894X],potency estimated from few doses,CLK1; [1],3.93 nM
same,potency estimated from few doses,CLK4; [1],0.363 nM
same,potency estimated from few doses,CSNK2A1;CSNK2A3; [1],603 nM
same,potency estimated from few doses,CSNK2A2; [1],601 nM
Cc1cc(O)cc(C)c1/C=C/c1cncc(-c2nn[nH]n2)c1.Cl [GW441806A],potency estimated from few doses,ABL2; CATDS: 4.9411968087492097E-2,1050 nM
same,potency estimated from few doses,HCK; CATDS: 5.4045361972082297E-2,799 nM
same,potency estimated from few doses,PTK6; CATDS: 5.1044813253260601E-2,947 nM
same,potency estimated from few doses,"RIPK2; compound concentrations: 100 nM and 1000 nM (sheet 'Samples'), CATDS: 0.246510095033628",18 nM
same,potency estimated from few doses,RIPK3; CATDS: 4.07522630784811E-2,2090 nM
CNC(=O)c1ccccc1Nc1nc(Nc2cccc(CS(C)(=O)=O)c2)ncc1C.O=CO [GSK1520489A],potency estimated from few doses,"ABL1; compound concentrations: 100 nM and 1000 nM (sheet 'Samples'), CATDS: 1.34944121173274E-2",401 nM
same,potency estimated from few doses,ABL2; CATDS: 1.36244790700583E-2,389 nM
same,potency estimated from few doses,"BCR; compound concentrations: 100 nM and 1000 nM (sheet 'Samples'), CATDS: 1.52044449937046E-2",280 nM
same,potency estimated from few doses,"CLK1; compound concentrations: 100 nM and 1000 nM (sheet 'Samples'), CATDS: 2.0431825511786902E-2",131 nM
same,potency estimated from few doses,"CLK4; compound concentrations: 100 nM and 1000 nM (sheet 'Samples'), CATDS: 1.6424162942173099E-2",226 nM
same,potency estimated from few doses,"CSNK2A1;CSNK2A3; compound concentrations: 100 nM and 1000 nM (sheet 'Samples'), CATDS: 1.12264805832196E-2",773 nM
same,potency estimated from few doses,"CSNK2A2; compound concentrations: 100 nM and 1000 nM (sheet 'Samples'), CATDS: 1.1107914266042299E-2",807 nM
same,potency estimated from few doses,FYN; CATDS: 1.4785651294397E-2,304 nM
same,potency estimated from few doses,HCK; CATDS: 2.2518734177974401E-2,105 nM
same,potency estimated from few doses,LCK; CATDS: 2.8625863065429399E-2,63 nM
same,potency estimated from few doses,PTK6; CATDS: 5.57669232791278E-2,19.7 nM
same,potency estimated from few doses,Q6ZSR9; CATDS: 1.0084125464563E-2,1260 nM
same,potency estimated from few doses,RET; CATDS: 2.6340417566827701E-2,74.6 nM
same,potency estimated from few doses,TNK1; CATDS: 3.8833580007227697E-2,35.6 nM
same,potency estimated from few doses,YES1; CATDS: 2.28565858871594E-2,101 nM
CN1CCc2ccc(Nc3nccc(-c4c(-c5cccc(NC(=O)c6c(F)cccc6F)c5)nc5ccccn45)n3)cc2C1.Cl [GSK1010829B],potency estimated from few doses,"ABL1; compound concentrations: 100 nM and 1000 nM (sheet 'Samples'), CATDS: 3.3461879574950899E-2",1490 nM
same,potency estimated from few doses,ABL2; CATDS: 5.23803591077244E-2,515 nM
same,potency estimated from few doses,FYN; CATDS: 4.4096007495545798E-2,732 nM
same,potency estimated from few doses,HCK; CATDS: 7.6691780637307694E-2,270 nM
same,potency estimated from few doses,LCK; CATDS: 0.10139412977774399,180 nM
same,potency estimated from few doses,RET; CATDS: 6.1387367146580003E-2,387 nM
same,potency estimated from few doses,"RIPK2; compound concentrations: 100 nM and 1000 nM (sheet 'Samples'), CATDS: 3.7106800723599898E-2",1110 nM
same,potency estimated from few doses,RIPK3; CATDS: 5.0630244265372597E-2,550 nM
same,potency estimated from few doses,TNK1; CATDS: 4.6231570261128598E-2,661 nM
same,potency estimated from few doses,YES1; CATDS: 8.6634925532114604E-2,225 nM
